From ChEMBL document CHEMBL3988442, “University of Dundee, Small-Polar-MMV Screening Library” (2021)
For part of these data: Potency and affinity values are given separately.

Columns and labels:
Parameters in all cases: scale not given: direction of the effect not stated beside the values
[1] = target: Protein translocase subunit SecA (Escherichia coli (strain K12)) (UniProt P10408); experiment: Assay to Identify E. coli SecA ATPase Inhibitors; type: functional; conditions: 30 µM
[2] = target: T1, Ubiquitin-activating enzyme e1, putative (Leishmania donovani (strain BPK282A1)) (UniProt E9BSI1); experiment: Leishmania donovani Ubiquitin Activating Enzyme (LdE1); type: functional; conditions: 30 µM
T1 sequence (whole entry): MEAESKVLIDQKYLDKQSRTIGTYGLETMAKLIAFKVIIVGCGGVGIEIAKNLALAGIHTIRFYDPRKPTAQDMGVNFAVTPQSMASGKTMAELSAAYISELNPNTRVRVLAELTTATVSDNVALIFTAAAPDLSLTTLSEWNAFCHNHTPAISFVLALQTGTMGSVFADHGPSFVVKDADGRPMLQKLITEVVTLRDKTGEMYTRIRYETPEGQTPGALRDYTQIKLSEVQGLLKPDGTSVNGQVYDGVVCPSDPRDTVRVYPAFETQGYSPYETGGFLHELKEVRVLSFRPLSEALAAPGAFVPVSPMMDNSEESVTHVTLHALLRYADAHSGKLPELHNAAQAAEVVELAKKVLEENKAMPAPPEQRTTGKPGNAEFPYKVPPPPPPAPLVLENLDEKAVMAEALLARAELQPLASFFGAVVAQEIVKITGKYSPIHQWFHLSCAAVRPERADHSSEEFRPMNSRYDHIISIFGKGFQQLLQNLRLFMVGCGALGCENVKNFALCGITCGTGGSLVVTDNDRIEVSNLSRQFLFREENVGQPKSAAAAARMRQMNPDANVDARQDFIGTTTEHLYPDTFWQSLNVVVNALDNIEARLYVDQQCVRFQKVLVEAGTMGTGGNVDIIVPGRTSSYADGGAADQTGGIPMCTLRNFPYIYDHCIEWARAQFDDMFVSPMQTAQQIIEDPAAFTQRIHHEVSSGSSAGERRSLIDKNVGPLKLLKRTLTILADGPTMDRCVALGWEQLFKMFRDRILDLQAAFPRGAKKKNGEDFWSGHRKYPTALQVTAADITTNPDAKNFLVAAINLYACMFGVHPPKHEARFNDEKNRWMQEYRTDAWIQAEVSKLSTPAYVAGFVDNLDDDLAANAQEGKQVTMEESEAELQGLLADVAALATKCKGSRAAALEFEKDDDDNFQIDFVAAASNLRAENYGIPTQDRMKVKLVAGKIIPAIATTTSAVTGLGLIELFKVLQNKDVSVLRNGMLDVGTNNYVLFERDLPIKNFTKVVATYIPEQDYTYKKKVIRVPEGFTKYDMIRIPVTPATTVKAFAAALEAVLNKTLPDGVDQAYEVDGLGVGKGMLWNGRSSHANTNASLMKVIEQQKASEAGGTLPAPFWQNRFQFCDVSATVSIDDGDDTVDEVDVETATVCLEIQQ

[3] = target: Sialic acid-binding Ig-like lectin 9 (Homo sapiens) (UniProt Q9Y336); experiment: Hs-Siglec9 ALPHAscreen SOP 20170721; conditions: 10 µM
Trypanosoma cruzi = experiment: Trypanosoma cruzi phosphomannomutase and mannose-1-phosphate guanylyltransferase assay; type: functional; conditions: 10 µM
[4] = target: T2, Arginase-2, mitochondrial (Homo sapiens) (UniProt P78540); experiment: in vitro enzyme assay to detect the production of urea directly proportional to the activity of Arginase II; type: functional; conditions: 33.3 µM; further: in the data most compounds retested in dose-response had high values
T2 sequence (whole entry): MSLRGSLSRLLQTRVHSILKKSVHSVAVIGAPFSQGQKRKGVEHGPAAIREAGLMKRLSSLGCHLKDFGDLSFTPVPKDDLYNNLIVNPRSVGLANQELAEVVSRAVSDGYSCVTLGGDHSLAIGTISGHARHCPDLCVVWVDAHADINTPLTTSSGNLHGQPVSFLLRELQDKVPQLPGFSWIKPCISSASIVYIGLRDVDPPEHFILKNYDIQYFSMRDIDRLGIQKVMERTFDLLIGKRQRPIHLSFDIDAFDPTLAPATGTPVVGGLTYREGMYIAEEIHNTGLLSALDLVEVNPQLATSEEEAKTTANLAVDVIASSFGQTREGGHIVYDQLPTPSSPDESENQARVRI

[5] = target: T3, Proteasome subunit beta (Trypanosoma cruzi) (UniProt O96673); experiment: Trypanosoma cruzi proteasome chymotrypsin-like activity (TcProtChymo) assay.; further: in the data most compounds retested in dose-response had high values; type: functional; conditions: 9.37 µM
T3 sequence (whole entry): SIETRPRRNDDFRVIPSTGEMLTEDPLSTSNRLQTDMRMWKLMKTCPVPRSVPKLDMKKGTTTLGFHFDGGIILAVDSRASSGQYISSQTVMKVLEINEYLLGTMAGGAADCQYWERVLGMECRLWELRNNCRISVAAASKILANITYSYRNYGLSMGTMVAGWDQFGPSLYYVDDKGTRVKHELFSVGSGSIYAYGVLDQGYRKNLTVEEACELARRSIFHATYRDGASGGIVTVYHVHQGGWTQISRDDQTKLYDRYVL

Homo sapiens = species: Homo sapiens; experiment: To identify inhibition of the IFN signalling (Jak-Stat) pathway via expression of an eGFP reporter gene under the control of an IFN-stimulated response element (ISRE) containing MxA promoter.; type: functional; conditions: 30 µM
[6] = target: T4, Tyrosyl-tRNA synthetase, putative (Trypanosoma cruzi (strain CL Brener)) (UniProt Q4DSP6); experiment: Trypanosoma cruzi tyrosyl tRNA synthetase (TcYRS) _High Tyrosine SOP; type: functional; conditions: 30 µM; further: in the data most compounds retested in dose-response had high values
T4 sequence (whole entry): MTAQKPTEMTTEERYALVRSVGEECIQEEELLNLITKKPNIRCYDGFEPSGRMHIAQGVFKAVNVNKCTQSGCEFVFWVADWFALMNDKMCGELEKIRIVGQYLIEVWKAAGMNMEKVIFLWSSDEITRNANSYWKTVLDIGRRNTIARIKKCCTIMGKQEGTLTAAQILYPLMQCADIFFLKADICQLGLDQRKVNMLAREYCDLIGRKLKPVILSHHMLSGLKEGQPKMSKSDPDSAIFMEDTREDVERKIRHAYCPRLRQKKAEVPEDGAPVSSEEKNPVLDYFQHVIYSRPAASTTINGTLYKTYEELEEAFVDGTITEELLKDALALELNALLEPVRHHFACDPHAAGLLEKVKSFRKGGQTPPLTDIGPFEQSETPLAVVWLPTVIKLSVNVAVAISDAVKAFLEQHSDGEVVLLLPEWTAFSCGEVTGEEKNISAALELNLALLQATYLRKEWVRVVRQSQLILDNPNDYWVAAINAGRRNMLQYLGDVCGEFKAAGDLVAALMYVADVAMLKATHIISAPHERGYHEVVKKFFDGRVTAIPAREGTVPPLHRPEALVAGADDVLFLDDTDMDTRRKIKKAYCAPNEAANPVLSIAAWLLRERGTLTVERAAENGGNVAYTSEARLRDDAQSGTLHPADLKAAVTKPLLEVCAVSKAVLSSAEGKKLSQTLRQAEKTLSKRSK

[7] = target: T4, Tyrosyl-tRNA synthetase, putative (Trypanosoma cruzi (strain CL Brener)); experiment: Trypanosoma cruzi tyrosyl tRNA synthetase (TcYRS) SOP; type: functional; conditions: 30 µM
[8] = target: Chromo domain-containing protein 1 (Saccharomyces cerevisiae (strain ATCC 204508 / S288c) (Baker's yeast)) (UniProt P32657); experiment: ScCHD-1 Enzyme Inhibition Assay; type: functional; conditions: 30 µM; further: in the data most compounds retested in dose-response had high values
Chain of Chromo domain-containing protein 1 (Saccharomyces cerevisiae (strain ATCC 204508 / S288c) (Baker's yeast)) (P32657 whole entry, the tested form may be a part): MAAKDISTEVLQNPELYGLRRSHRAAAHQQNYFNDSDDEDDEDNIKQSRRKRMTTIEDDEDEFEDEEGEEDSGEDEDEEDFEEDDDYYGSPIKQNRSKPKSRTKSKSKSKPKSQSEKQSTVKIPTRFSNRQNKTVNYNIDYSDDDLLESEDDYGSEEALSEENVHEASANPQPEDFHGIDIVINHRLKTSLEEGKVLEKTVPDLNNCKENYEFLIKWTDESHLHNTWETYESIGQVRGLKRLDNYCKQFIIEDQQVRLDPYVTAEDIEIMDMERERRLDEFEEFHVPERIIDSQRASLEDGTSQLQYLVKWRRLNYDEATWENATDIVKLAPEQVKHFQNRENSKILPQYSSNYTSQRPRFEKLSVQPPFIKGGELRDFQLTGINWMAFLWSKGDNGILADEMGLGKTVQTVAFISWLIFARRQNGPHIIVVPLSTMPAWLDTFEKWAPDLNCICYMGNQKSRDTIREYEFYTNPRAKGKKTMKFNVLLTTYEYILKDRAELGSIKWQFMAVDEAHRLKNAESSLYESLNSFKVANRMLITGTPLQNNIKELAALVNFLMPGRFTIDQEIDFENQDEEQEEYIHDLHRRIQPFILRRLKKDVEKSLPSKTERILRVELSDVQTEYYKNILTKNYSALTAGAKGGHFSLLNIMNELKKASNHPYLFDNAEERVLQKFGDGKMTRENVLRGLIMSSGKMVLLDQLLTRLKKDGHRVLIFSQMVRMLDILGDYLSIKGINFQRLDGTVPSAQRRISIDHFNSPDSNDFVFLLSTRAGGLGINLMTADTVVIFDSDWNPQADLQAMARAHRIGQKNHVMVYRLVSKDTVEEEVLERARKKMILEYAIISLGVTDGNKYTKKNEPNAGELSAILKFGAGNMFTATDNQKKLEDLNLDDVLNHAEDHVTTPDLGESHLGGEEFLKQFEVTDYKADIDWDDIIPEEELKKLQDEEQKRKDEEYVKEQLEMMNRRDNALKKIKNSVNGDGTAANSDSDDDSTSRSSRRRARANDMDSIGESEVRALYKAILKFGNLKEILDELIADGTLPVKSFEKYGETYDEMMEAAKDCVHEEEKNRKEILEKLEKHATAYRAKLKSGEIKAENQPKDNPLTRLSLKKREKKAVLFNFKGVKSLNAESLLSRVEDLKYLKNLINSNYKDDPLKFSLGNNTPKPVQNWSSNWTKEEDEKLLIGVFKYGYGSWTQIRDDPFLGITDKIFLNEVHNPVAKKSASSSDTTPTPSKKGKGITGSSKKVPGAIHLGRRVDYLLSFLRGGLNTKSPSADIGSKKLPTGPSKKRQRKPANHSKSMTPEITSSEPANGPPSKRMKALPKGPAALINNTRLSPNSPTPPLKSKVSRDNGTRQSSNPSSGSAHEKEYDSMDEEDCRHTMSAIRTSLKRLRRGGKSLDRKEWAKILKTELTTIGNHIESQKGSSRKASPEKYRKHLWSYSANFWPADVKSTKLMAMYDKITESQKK

Chain of Protein translocase subunit SecA (Escherichia coli (strain K12)) (P10408 whole entry): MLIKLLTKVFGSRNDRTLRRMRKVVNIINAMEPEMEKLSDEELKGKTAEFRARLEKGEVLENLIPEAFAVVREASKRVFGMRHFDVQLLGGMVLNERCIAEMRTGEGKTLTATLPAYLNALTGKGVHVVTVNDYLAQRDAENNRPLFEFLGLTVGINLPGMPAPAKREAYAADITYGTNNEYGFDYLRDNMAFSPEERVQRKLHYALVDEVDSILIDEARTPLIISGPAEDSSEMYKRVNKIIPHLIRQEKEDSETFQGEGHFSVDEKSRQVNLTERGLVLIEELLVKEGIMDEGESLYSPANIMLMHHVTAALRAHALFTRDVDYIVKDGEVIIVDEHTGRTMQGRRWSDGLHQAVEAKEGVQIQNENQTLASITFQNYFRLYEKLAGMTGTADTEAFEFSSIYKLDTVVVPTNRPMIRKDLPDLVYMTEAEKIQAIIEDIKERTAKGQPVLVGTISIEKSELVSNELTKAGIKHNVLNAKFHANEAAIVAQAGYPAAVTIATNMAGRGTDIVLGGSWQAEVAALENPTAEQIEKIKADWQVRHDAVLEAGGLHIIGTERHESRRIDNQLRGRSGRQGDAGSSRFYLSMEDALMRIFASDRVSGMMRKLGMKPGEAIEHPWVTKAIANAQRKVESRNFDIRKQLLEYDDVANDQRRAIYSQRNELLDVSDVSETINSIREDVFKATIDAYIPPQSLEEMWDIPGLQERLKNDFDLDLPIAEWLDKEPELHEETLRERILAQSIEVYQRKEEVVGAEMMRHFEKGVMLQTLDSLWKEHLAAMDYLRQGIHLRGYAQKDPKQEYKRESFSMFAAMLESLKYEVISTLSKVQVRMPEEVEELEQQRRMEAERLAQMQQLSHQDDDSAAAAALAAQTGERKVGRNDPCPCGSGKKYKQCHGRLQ
Chain of Sialic acid-binding Ig-like lectin 9 (Homo sapiens) (Q9Y336 whole entry): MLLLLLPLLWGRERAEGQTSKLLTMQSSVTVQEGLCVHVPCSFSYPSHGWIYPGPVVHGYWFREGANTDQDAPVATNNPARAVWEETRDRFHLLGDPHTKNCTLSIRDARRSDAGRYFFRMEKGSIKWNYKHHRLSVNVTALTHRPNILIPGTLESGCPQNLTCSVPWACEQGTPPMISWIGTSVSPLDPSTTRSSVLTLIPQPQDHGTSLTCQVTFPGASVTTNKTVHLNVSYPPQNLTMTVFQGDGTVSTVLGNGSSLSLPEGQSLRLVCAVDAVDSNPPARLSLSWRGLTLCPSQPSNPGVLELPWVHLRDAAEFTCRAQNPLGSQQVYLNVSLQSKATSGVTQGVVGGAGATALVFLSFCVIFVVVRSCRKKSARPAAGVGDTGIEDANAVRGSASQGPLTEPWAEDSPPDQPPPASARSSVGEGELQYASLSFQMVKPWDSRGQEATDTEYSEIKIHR

Row | SMILES | Percent Effect [1] | Percent Effect [2] | Percent Effect [3] | Percent Effect (Trypanosoma cruzi) | Percent Effect [4] | Percent Effect [5] | Percent Effect (Homo sapiens) | Percent Effect [6] | Percent Effect [7] | Percent Effect [8]
1 | CC(C)C(=O)N1CCC2(CCCN(CCOc3ccccc3)C2)C1 (stereo not given) | -6.57% | 1.3% | -1.94% | -3% | 1.83% | 1.63% | 7.35% | 2.9% | 10% | 11.6%
2 | COCC1CC2(CCN(Cc3cnn(C)c3)CC2)CN1C(C)C (stereo not given) | -5.94% | 6.49% | -6.16% | -2.82% | -4.45% | 11.6% | 2.36% | -2.63% | 2.56% | -4%
3 | Fc1cccc(-c2nc(CN3CCn4c(nnc4C4CC4)C3)co2)c1 | 2.37% | 0% | -4.75% | -5.42% | 1.33% | 8.4% | 19% | 0.526% | 7.69% | -19%
4 | COC(=O)CC(c1ccccc1)c1oc(C)cc(=O)c1O (stereo not given) | -10.4% | 0% | 4.84% | -5.33% | -1.75% | 1.71% | 6.47% | 1.6% | 0% | -1.53%
5 | Cc1nc(CN2CCO[C@@H]3CN(C(=O)NC(C)C)CC[C@@H]3C2)cs1 | -3.94% | 1.3% | 0.95% | -3.8% | -0.405% | 1.85% | -21.3% | 3.68% | 7.69% | -1.55%
6 | CN1CCC/C1=N\S(=O)(=O)c1ccc(NC(=O)CCc2cccs2)cc1 | 2.31% | 20.8% | 5.99% | 2.05% | 12.1% | 5.79% | 16.7% | 7.84% | 28.2% | -8.39%
7 | O=C(NCCC1=CCCCC1)C1CCCN(c2ccc3nncn3n2)C1 (stereo not given) | -2.76% | 8.11% | 3.56% | -0.291% | -9.44% | 13.5% | -5.74% | 3.72% | 12.2% | -1.71%
8 | O=C(c1ccnnc1)N1C[C@@H](OCC2CCOCC2)[C@H]2OCCC[C@H]21 | -4.07% | 1.3% | 6.81% | 5.55% | 14.6% | 0.618% | -6.79% | 0.526% | 7.69% | 96%
9 | CCc1nc(C2CCCN2C(=O)c2ccoc2C)no1 (stereo not given) | 2.59% | -2.56% | 10.5% | 0.469% | 5.74% | 2.3% | 17.4% | -0.478% | -18.1% | 0.101%
10 | Cn1cc(CN2CCC3(CC2)CC(c2ccncc2)C(=O)N3)cn1 (stereo not given) | -3% | 6.49% | -3.92% | -5.36% | 2.02% | 16.7% | -2.28% | 3.68% | 10.3% | -1.42%
11 | CC(c1nc(C2CC2)no1)N1CCN(Cc2ccsc2)CC1 (stereo not given) | -4.58% | 2.56% | 2.79% | 1.97% | -1.64% | 3.67% | 3.35% | 4.31% | 8.43% | -5.15%
12 | NC[C@H]1CC[C@H](C(NC(=O)c2ccccc2)c2ccccn2)CC1 (stereo not given in full) | -0.915% | 12% | -7.17% | 4.54% | -2.21% | 13.3% | -1.97% | 10.6% | 25% | -27.6%
